Each structure is given as a SMILES string. In all, about 1,500 compounds went through this assay and about 390 (26%) were called active. These entries were drawn from the full list. Results with a measured potency or affinity are listed apart. Unmarked numbers belong to inactive results. No rule for the calls is given here.

Histone-lysine N-methyltransferase NSD2 (Homo sapiens), sequence (O96028 whole entry, looked up): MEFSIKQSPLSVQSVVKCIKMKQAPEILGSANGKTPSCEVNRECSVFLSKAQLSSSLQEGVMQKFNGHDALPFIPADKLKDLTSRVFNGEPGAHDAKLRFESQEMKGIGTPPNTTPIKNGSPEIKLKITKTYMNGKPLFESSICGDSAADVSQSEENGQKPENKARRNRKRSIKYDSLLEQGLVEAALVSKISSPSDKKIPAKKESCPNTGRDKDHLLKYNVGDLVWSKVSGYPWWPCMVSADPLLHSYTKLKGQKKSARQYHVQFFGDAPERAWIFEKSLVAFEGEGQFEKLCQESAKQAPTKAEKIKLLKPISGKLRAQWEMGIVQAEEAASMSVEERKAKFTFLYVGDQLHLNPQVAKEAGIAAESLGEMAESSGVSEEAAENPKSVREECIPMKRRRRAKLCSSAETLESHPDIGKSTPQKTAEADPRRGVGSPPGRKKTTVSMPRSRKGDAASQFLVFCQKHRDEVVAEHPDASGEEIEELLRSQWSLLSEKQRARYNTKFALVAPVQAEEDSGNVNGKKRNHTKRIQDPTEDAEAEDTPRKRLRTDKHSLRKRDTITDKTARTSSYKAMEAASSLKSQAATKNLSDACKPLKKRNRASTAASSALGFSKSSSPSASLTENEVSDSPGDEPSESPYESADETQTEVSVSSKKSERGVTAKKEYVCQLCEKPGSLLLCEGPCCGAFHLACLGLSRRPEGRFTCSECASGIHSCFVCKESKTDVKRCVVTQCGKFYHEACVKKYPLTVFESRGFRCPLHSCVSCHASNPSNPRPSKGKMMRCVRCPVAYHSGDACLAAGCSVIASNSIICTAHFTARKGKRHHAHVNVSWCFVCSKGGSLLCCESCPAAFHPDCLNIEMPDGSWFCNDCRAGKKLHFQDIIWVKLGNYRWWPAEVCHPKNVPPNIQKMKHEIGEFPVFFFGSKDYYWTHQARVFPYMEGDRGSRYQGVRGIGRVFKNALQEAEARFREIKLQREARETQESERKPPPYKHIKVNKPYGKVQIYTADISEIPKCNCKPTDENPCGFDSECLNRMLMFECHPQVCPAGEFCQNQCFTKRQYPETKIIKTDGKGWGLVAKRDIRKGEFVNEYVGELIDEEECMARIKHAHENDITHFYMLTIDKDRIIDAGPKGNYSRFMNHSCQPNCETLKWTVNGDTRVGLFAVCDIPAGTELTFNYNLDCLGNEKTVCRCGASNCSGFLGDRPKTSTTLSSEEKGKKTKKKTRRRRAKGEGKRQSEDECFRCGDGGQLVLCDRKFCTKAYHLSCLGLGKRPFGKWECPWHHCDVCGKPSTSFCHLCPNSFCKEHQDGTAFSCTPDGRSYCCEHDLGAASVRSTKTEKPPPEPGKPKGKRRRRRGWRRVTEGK

This assay concerns the target Histone-lysine N-methyltransferase NSD2 (Homo sapiens) (UniProt O96028). Briefly: blockers of NSD2 H4 peptide methylation – biochemical, AlphaScreen, cherry-picked samples, dose response (AID 1053173).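 Also: 0% = neutral control wells and -100% = positive control wells on each plate.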 The note with it: 120 min; series mostly up to 10 µM; activity change, negative = inhibition: at the top concentration. A general note: In Alpha technology, singlet oxygen from a donor bead excites a nearby acceptor bead.
As for `Cc1nnc(N/N=C\c2ccc(-c3cccc(C(=O)O)c3)o2)n1N`, the “activity change, negative = inhibition” value was 1.17%. The same measure for `O=C(CCN1CCOCC1)NCC1COc2ccccc2O1` (stereo not given): 4.15%; for `COc1cc(CC(=O)NCC2COc3ccccc3O2)cc(OC)c1OC` (stereo not given): 4.11%; for `COc1cc(C(=O)NC2CCCc3ccccc32)cc(OC)c1OC` (stereo not given): -3.18%. Take `CN(C)/C=C1\C=C2C(=O)c3ccccc3N2C1=O`: the “activity change, negative = inhibition” value is -11.9%.

Turning to `Cc1c(C)c2cc(Cl)c(O)c(CN(C)C)c2oc1=O`, the “activity change, negative = inhibition” value is -4.88%.

Turning to `Nc1nonc1C(=O)NCCNC(=O)c1ccccc1F`, the “activity change, negative = inhibition” value is 4.89%. Next, `O=C(Nc1cccnc1)c1ccc(COc2ccccc2Cl)o1`: -3.23%; `CNc1ccc(Br)cc(C(=O)/C=C/c2ccc(OC)cc2)c1=O`: -11.9%; `O=C(CCc1nnc(CCCCc2ccccc2)o1)NC1CCCC1`: 0.963%. The same measure for `Cc1ccc(-n2nc(C(=O)NCc3ccc(C)o3)c3c4ccccc4n(C)c3c2=O)cc1`: -0.692%; for `CC(C)(C#N)NC(=O)C1CCCN1S(=O)(=O)c1ccc2ccccc2c1` (stereo not given): -3.31%. With `Cc1ccc2cccc(NC3OC(=O)c4ccccc43)c2n1` (stereo not given), the “activity change, negative = inhibition” value was -5.91%.

On to `COc1cc(C(=O)Nn2c(O)c(C3=c4ccccc4=NC3=O)sc2=S)ccc1O`, for which the “activity change, negative = inhibition” value is 1.57%. The same measure for `CC(=O)N1CCN(c2ccccc2NC(=O)c2ccc3ccccc3c2)CC1`: 4.94%. The same measure for `CN1CCN(c2ccc(NC(=O)COc3ccc4ccccc4c3)cc2)CC1`: 6.91%. Next, `COc1c(F)c(F)c(C(=O)Nc2cccc(Cl)c2N2CCOCC2)c(F)c1F`: -1.41%. On to `Nc1c2c(=O)oc(-c3ccccc3)cc2nn1-c1ccccc1`, for which the “activity change, negative = inhibition” value was 0.608%.

For `O=C(N/N=C/c1cc2c(cc1[N+](=O)[O-])OCO2)c1ccccn1`, the “activity change, negative = inhibition” value was 1.47%. For `Cc1ccccc1-c1ocnc1C(=O)Nc1ccccc1NC(=O)c1ccccn1`, the “activity change, negative = inhibition” value is -3.59%. With `O=C(Nc1cccc(C(F)(F)F)c1)c1cc(-c2ccco2)on1`, the “activity change, negative = inhibition” value is -0.125%.

Consider `Cc1cccc(N2CCN(S(=O)(=O)c3c(C)nc4scc(C)n4c3=O)CC2C)c1` (stereo not given), for which the “activity change, negative = inhibition” value is 4.46%. As for `O=C(Nc1cc(S(=O)(=O)Nc2ccccc2F)ccc1Cl)c1ccc(F)cc1F`, the “activity change, negative = inhibition” value was -4.71%. As for `CC1CC(C)CN(C(=O)C2CCN(S(=O)(=O)c3cccs3)CC2)C1` (stereo not given), the “activity change, negative = inhibition” value is -1.91%. Turning to `Cn1c(=O)c2c(nc(CN3CCc4ccccc4C3)n2CCc2ccccc2)n(C)c1=O`, the “activity change, negative = inhibition” value was -0.06%. For the compound `Cc1ccccc1-n1nc(C)c2c1N=C1C(Cl)=CC(Cl)=CN1C2c1ccc(C(=O)O)cc1` (stereo not given), the “activity change, negative = inhibition” value is -5.97%. In the case of `CC(C)N(Cc1ccccc1)C(=O)C1CCCN(c2ncnc3c2nc2n3CCCCC2)C1` (stereo not given), the “activity change, negative = inhibition” value was -1.45%.

Regarding `COc1ccc(NC(=O)c2ccc(F)c(F)c2)c2ccccc12`, the “activity change, negative = inhibition” value was 2.95%. The same measure for `c1ccc(-c2cc(-c3ccccc3)n3ncnc3n2)cc1`: -0.881%; for `COCCNC(=O)Cc1c(C)c2c(cc(C)c3c(C)coc32)oc1=O`: -2.39%; for `CC1CCN(C(=O)CN(Cc2ccc(Cl)cc2)S(C)(=O)=O)CC1`: -3.55%. `CCc1ccccc1NC(=O)CSc1nc2n[nH]c(C)c2c(=N)n1-c1cccc(OC)c1`: the “activity change, negative = inhibition” value is 0.33%.

For `CSc1ccccc1NC(=O)CN(C)C(=O)COc1ncnc2ccccc12`, the “activity change, negative = inhibition” value is 4.86%. The same measure for `CC(NC(=O)COC(=O)c1ccc([N+](=O)[O-])s1)c1ccccc1` (stereo not given): -0.22%; for `COCCOC(=O)C1=C(C)NC(C)=C(C(=O)OC(C)C)C1c1cccc([N+](=O)[O-])c1` (stereo not given): -0.917%. Consider `Cc1nnc(N/N=C/c2ccc(-c3ccccc3F)o2)n1N`, for which the “activity change, negative = inhibition” value is -3.53%. The same measure for `Nn1cnnc1N/N=C\c1ccc(-c2ccccc2[N+](=O)[O-])o1`: -6.2%. The same measure for `CC(C)c1ccc(NC(=S)N2CCCC(c3ccc(F)cc3)=N2)cc1`: 6.21%.

Turning to `Cc1ccc(NC(=S)N2CCC(NC(=O)c3cccc(F)c3)CC2)cc1`, the “activity change, negative = inhibition” value is 4.83%. Next, `COc1ccc(S(=O)(=O)N2CCCC(C(=O)NCCCn3ccnc3)C2)cc1OC` (stereo not given): -0.379%. Next, `CC1CN(c2nc3c(c(=O)n(Cc4ccc(Cl)cc4)c(=O)n3C)n2C)CC(C)O1` (stereo not given): 0.136%; `O=c1c2c(n3cnnc3n1-c1ccccc1)-c1ccccc1CC21CCCC1`: 0.452%. The same measure for `N#Cc1cc(-c2ccccc2)nnc1Oc1ccccc1Cl`: -2.46%; for `CCN(CC)S(=O)(=O)c1ccc(-c2cn3cc(Cl)ccc3n2)cc1`: 4.2%. For `COc1ccc(C(=O)N(Cc2cccs2)C2CCS(=O)(=O)C2)cc1` (stereo not given), the “activity change, negative = inhibition” value is -0.94%. Next, `CCOC(=O)Nc1cc(C(=O)OC)ccc1C`: -1.18%; `O=C(Nc1ccc(Br)cc1)c1ccc(-n2cnnn2)cc1`: -2.68%; `Cc1cc(C(=O)COc2cccc(-n3cnnn3)c2)c(C)n1-c1ccccc1`: -0.173%. The same measure for `O=C(C1CC1)N1CCc2[nH]c3ccccc3c2C1`: -2.06%. Regarding `C=CCn1c(N)c(C(=O)NCC2CCCO2)c2nc3ccccc3nc21` (stereo not given), the “activity change, negative = inhibition” value is 2.42%. The same measure for `COc1ccccc1NC1C=CS(=O)(=O)C1` (stereo not given): -0.449%. For `CC1CCCC(C)N1C(=O)COC(=O)c1ccc([N+](=O)[O-])o1` (stereo not given), the “activity change, negative = inhibition” value is -9.53%.

Take `COc1ccccc1NC(=O)c1ccccc1NS(=O)(=O)N1CCCC1`: the “activity change, negative = inhibition” value was -2%. The same measure for `CCN1CCc2nc3ccccc3c(C(=O)Nc3ccc(NC(C)=O)cc3)c2C1`: -11.6%; for `O=C1ON=C(c2ccccc2)/C1=C/c1ccc(O)cc1`: -0.931%.

These data come from PubChem BioAssay AID1053173 (Broad Institute, 2014).
